Assay results as given in the supplement of paper PMC13380429.

System: Vero E6 infected with SARS-CoV-2
Test: inhibition of SARS-CoV-2 cytopathic effect; higher = more antiviral protection, active = above 15
Conditions: 48 h

Measured: inhibition of SARS-CoV-2 cytopathic effect

CCCCCCCCc1ccc(-c2ccc(C(=O)O)cc2)cc1
inactive: 1 nM -0.05% | 8.33 nM 1.54% | 100 nM 1.52% | 833.33 nM 3.77% | 10000 nM 1.83%

O=C1NCN(c2ccccc2)C12CCN(CCCC(c1ccc(F)cc1)c1ccc(F)cc1)CC2 [fluspirilene]
inactive: 1 nM 0.39% | 8.33 nM -2.06% | 100 nM -3.28% | 833.33 nM -5.63% | 10000 nM 10.3%

C=CC[C@]1(O)CC[C@H]2[C@@H]3CCC4=CC(=O)CCC4=C3C=C[C@@]21C [altrenogest]
inactive: 1 nM -0.68% | 8.33 nM -1.12% | 100 nM -0.94% | 833.33 nM 0.13% | 10000 nM 4.81%

CCO[C@@H](Cc1ccc(OCCn2c(C)ccc2-c2ccc(SC)cc2)cc1)C(=O)O [saroglitazar]
inactive: 1 nM 1% | 8.33 nM -0.85% | 100 nM -1.26% | 833.33 nM 0.64% | 10000 nM 1.31%

CC(=O)CCCCn1c(=O)c2c(ncn2C)n(C)c1=O [pentoxifylline]
inactive: 1 nM 3.31% | 8.33 nM 2.23% | 100 nM 0.1% | 833.33 nM 1.21% | 10000 nM -0.68%

Cc1cc(Cn2nnc3c(-c4ccco4)nc(N)nc32)ccc1N [vipadenant]
inactive: 1 nM 3.17% | 8.33 nM 2.89% | 100 nM 2.73% | 833.33 nM -0.18% | 10000 nM 0.65%

O=C(O)C1=C(CSc2nnnn2CS(=O)(=O)O)CS[C@@H]2[C@H](NC(=O)[C@H](O)c3ccccc3)C(=O)N12 [Cefonicid (sodium)]
inactive: 1 nM -0.91% | 8.33 nM -1.09% | 100 nM 0.45% | 833.33 nM 0.79% | 10000 nM 1.23%

CC(C)(O)CC[C@@H](O)[C@](C)(O)[C@H]1CC[C@@]2(O)C3=CC(=O)[C@@H]4C[C@@H](O)[C@@H](O)C[C@]4(C)[C@H]3CC[C@]12C [20-hydroxyecdysone]
inactive: 1 nM -3.9% | 8.33 nM -2.28% | 100 nM -3.43% | 833.33 nM 0.03% | 10000 nM 1.01%

C[C@@H]1C[C@H]2[C@@H]3CCC4=CC(=O)C=C[C@]4(C)[C@@]3(Cl)[C@@H](O)C[C@]2(C)[C@@]1(OC(=O)c1ccco1)C(=O)CCl
inactive: 1 nM -0.2% | 8.33 nM -2.64% | 100 nM -2.34% | 833.33 nM -2.86% | 10000 nM 3.12%

COC(=O)N[C@H](C(=O)N1CCC[C@H]1c1ncc(-c2ccc(-c3ccc(-c4cnc([C@@H]5CCCN5C(=O)[C@@H](NC(=O)OC)C(C)C)[nH]4)cc3)cc2)[nH]1)C(C)C [daclatasvir]
inactive: 1 nM -1.73% | 8.33 nM 0.14% | 100 nM -0.71% | 833.33 nM -2.47% | 10000 nM -0.59%

CC(=O)OCC1=C(C(=O)O)N2C(=O)[C@@H](NC(=O)Cc3cccs3)[C@H]2SC1 [cephalothin]
inactive: 1 nM 0.91% | 8.33 nM 2.69% | 100 nM 1.37% | 833.33 nM -0.06% | 10000 nM 1.33%

N=C(N)c1ccc(/C=C/c2ccc(C(=N)N)cc2O)cc1 [hydroxystilbamidine]
inactive: 1 nM -3.2% | 8.33 nM -1.76% | 100 nM -5.12% | 833.33 nM -3.2% | 10000 nM -1.16%

CS(=O)(=O)c1ccc(-c2cn3ccccc3n2)cc1 [zolimidine]
inactive: 1 nM -3.68% | 8.33 nM 0.55% | 100 nM 3.07% | 833.33 nM -5.22% | 10000 nM -2.8%

Cc1ccc(OCCSc2ncccn2)c(Br)c1
inactive: 1 nM -2.86% | 8.33 nM -1.79% | 100 nM -1.08% | 833.33 nM -4.19% | 10000 nM -1.49%

CNC(C)(C)Cc1ccccc1 [mephentermine]
inactive: 1 nM -6.95% | 8.33 nM -4.1% | 100 nM -6.2% | 833.33 nM -3.76% | 10000 nM 2.65%

c1cc(Cc2cnc[nH]2)ccn1 [immethridine]
inactive: 1 nM 0.32% | 8.33 nM 2.15% | 100 nM 0.76% | 833.33 nM 4.67% | 10000 nM 1.99%

Cc1cc(/C=C/C#N)cc(C)c1Nc1ccnc(Nc2ccc(C#N)cc2)n1 [rilpivirine]
inactive: 1 nM 0.35% | 8.33 nM -3.25% | 100 nM -2.82% | 833.33 nM -1.06% | 10000 nM -6.76%

O=C1NC(=O)[C@@H](c2cn3c4c(cccc24)CCC3)[C@@H]1c1c[nH]c2ccccc12 [tivantinib]
inactive: 1 nM -0.36% | 8.33 nM -0.11% | 100 nM -2.57% | 833.33 nM -1.94% | 10000 nM 2.92%

Nc1nc(Cl)nc2c1ncn2[C@@H]1O[C@H](CO)[C@@H](O)[C@@H]1F [clofarabine]
inactive: 1 nM 0.13% | 8.33 nM 2.08% | 100 nM 1.42% | 833.33 nM 2.37% | 10000 nM 3.69%

Cc1ncc(CSSCc2cnc(C)c(O)c2CO)c(CO)c1O [pyritinol]
inactive: 1 nM -0.56% | 8.33 nM 1.16% | 100 nM 2.92% | 833.33 nM 1.42% | 10000 nM 0.94%

COc1cc(Br)c(S(=O)(=O)Nc2ccc(C(F)(F)F)c(O[C@@H]3CCN(C)C3)c2)cc1OC
inactive: 1 nM 1.05% | 8.33 nM 2.6% | 100 nM -1.36% | 833.33 nM -0.46% | 10000 nM -2.24%

OC[C@H]1O[C@@H](Oc2cc3c(O)cc(O)cc3[o+]c2-c2ccc(O)c(O)c2)[C@H](O)[C@@H](O)[C@@H]1O [kuromanin]
inactive: 1 nM -0.56% | 8.33 nM 0.72% | 100 nM -0.34% | 833.33 nM -2.36% | 10000 nM -4.26%

CC[C@]1(O)C[C@@H]2CN(CCc3c([nH]c4ccccc34)[C@@](C(=O)OC)(c3cc4c(cc3OC)N(C)[C@H]3[C@@](O)(C(=O)OC)[C@H](OC(C)=O)[C@]5(CC)C=CCN6CC[C@]43[C@@H]65)C2)C1 [Vinblastine (sulfate)]
inactive: 1 nM -0.48% | 8.33 nM 1.74% | 100 nM -0.03% | 833.33 nM 0.75% | 10000 nM -0.15%

CCCCOC(=O)c1ccc(N)cc1 [butamben]
inactive: 1 nM 3.03% | 8.33 nM 2.87% | 100 nM 2.37% | 833.33 nM 6.53% | 10000 nM 2.78%

c1cnc(NCc2ccc(CNc3ncccn3)cc2)nc1
inactive: 1 nM -2.38% | 8.33 nM -1.7% | 100 nM -0.65% | 833.33 nM -1.46% | 10000 nM -0.62%

O=C1NCN(c2ccccc2)C12CCN(CC1COc3ccccc3O1)CC2 (stereo not given) [spiroxatrine]
inactive: 1 nM -0.76% | 8.33 nM 0.74% | 100 nM 1.03% | 833.33 nM 0.28% | 10000 nM 0.38%

CCOC(=O)c1ncn2c1CN(C)C(=O)c1cc(N=[N+]=[N-])ccc1-2
inactive: 1 nM 3.15% | 8.33 nM 7.03% | 100 nM 2.59% | 833.33 nM -0.14% | 10000 nM -2.15%

O=C(O)c1nn(Cc2ccc(Cl)cc2Cl)c2ccccc12 [lonidamine]
inactive: 1 nM -0.69% | 8.33 nM 0.67% | 100 nM 0.81% | 833.33 nM 1.31% | 10000 nM -0.94%

O=C(/C=C/c1ccc(O)c(O)c1)OCCc1ccccc1 [caffeic-acid-phenethyl-ester]
inactive: 1 nM -3.4% | 8.33 nM -2.75% | 100 nM -2.14% | 833.33 nM 2.36% | 10000 nM 7.5%

NC(=O)c1ccc(I)c([N+](=O)[O-])c1 [iniparib]
inactive: 1 nM 0.64% | 8.33 nM 1.76% | 100 nM 0.16% | 833.33 nM 2.29% | 10000 nM 3.53%

COc1ccc(C(=O)NCc2cccnc2)cc1C(=O)NCc1cccnc1 [picotamide]
inactive: 1 nM -0.44% | 8.33 nM 2.62% | 100 nM 0.96% | 833.33 nM 0.22% | 10000 nM -1.62%

CNC(=O)c1ccc(C)c(-n2c(C)cc(OCc3ccc(F)cc3F)c(Br)c2=O)c1
inactive: 1 nM -1.52% | 8.33 nM -2.37% | 100 nM -3.51% | 833.33 nM -2.74% | 10000 nM -7.45%

O=S1(=O)N[C@H]2CCCN2c2ccccc21
inactive: 1 nM -9.82% | 8.33 nM -6.86% | 100 nM -6.43% | 833.33 nM -8.3% | 10000 nM -12.2%

Nc1nccc2c1ncn2[C@@H]1O[C@H](CO)[C@@H](O)[C@@H]1O [3-deazaadenosine]
inactive: 1 nM -0.84% | 8.33 nM -2% | 100 nM -2.27% | 833.33 nM -0.63% | 10000 nM -2.6%

CC[N+](C)(CC)CCC[n+]1c(-c2ccccc2)c2cc(N)ccc2c2ccc(N)cc21 [propidium-iodide]
inactive: 1 nM -1.36% | 8.33 nM -0.29% | 100 nM 3.2% | 833.33 nM 2.34% | 10000 nM 2.62%

O=C(N[C@@H]1CC[C@@H](c2cccc(F)c2F)CN(CC(F)(F)F)C1=O)N1CCC(n2c(=O)[nH]c3ncccc32)CC1 [telcagepant]
inactive: 1 nM 0.8% | 8.33 nM 6.42% | 100 nM 7.5% | 833.33 nM 2.53% | 10000 nM 5.63%

C#C[C@]1(O)CC[C@H]2[C@@H]3CCC4=CC(=NO)CC[C@@H]4[C@H]3CC[C@@]21CC (mixture of isomers) [norelgestromin]
inactive: 1 nM -0.39% | 8.33 nM -1.06% | 100 nM 1.68% | 833.33 nM 2.43% | 10000 nM 2.14%
